HSF-1 act: increases HSF-1 driven luciferase reporter signal; activation, % at 9 µM; NIH3T3-HGL HSF-1 luciferase reporter, MG132, 8 h; 100% = twice DMSO control signal; 300,000 tested, 1.7% active;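 active = mean replicate activation of at least 50% with a set share of replicates each reaching 50%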;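 note: 0% = median of the neutral control wells and 100% = twice that signal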
HSF1 inh: HSF1 inhibition. NIH3T3-HGL HSE-luciferase, MG132-induced, luminescence 8 h; active compounds read low. activity change, negative = inhibition, % at 7.5 µM (by protocol). 300,000 tested, 0.77% active. AID 2098;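 active = more than half of replicate wells show activity change below -50%, luminescence cut by over half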;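 note: luciferase reports HSF-1 transcriptional activity via heat shock element; 0% = median of DMSO wells and -100% = zero luminescence signal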
AHR activator: human AHR activation; P35869; AHR-responsive luciferase reporter cells, luminescence; activation, % at 5 µM; 320,000 tested, 2.5% active; in the data active = activation above about 47%;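 note: 0% = vehicle wells and 100% = reference agonist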
Target sequence (P35869 whole entry, looked up): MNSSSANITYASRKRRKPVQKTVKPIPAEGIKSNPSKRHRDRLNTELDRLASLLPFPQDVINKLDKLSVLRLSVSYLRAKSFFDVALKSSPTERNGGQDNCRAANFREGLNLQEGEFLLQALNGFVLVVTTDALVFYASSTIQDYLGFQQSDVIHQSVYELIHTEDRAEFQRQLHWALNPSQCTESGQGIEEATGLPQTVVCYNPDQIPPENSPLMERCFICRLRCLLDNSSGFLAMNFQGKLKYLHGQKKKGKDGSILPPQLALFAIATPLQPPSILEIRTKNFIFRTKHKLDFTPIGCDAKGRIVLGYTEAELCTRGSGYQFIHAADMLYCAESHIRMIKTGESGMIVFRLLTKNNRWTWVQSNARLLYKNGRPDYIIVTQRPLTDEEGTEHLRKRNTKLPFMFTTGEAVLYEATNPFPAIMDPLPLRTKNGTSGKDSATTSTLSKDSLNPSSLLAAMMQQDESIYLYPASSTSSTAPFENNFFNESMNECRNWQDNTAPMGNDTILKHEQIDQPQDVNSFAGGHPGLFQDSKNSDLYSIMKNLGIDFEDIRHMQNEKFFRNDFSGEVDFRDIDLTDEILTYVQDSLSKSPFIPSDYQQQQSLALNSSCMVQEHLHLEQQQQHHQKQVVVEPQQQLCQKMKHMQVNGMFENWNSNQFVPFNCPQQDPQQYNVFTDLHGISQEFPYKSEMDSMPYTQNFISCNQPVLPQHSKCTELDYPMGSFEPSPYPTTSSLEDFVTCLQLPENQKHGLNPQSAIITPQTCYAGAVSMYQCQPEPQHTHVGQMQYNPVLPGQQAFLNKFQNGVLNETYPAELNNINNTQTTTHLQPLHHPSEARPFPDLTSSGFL
DAX1 inh: NR0B1 (DAX1) inhibition | 340,000 tested, 0.99% active | HEK293 Gal4-DAX1 luciferase reporter, luminescence | P51843 | inhibition, % at 6.75 µM;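 active = inhibition above the mean over all tested compounds plus 3 SD, cut at about 4.2% in these data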;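 note: 0% = DAX1-transfected cells with DMSO and 100% = empty-vector control cells with DMSO; inhibition shows as a rise in luminescence from relieved DAX1 repression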
FXN GAA850 act: increases GAA850 frataxin promoter reporter activity; HEK293 lucGAA850 FXN promoter luciferase reporter, 24 h; percent of 10 µM SAHA response; activation, % at 6 µM; 360,000 tested, 0.56% active;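 active = activation above the average of all compounds screened plus 3 SD, cutoff fixed separately per campaign, cut at about 7.5% in these data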;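 note: 0% = DMSO wells and 100% = 10 µM SAHA wells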
* hit, by the source's call; ? = inconclusive; . = not tested or not shown. Rows were chosen to be rich in hits. Some 5.4% of all compounds tested hit in one or more screens of this group.

SMILES	HSF-1 act	HSF1 inh	AHR activator	DAX1 inh	FXN GAA850 act
Cc1cc(C)n(CC(O)COc2ccc(Cl)cc2Cl)n1 (stereo not given)	64.1*	45.8	-3.0	0.2	2.4
Cc1sc2nc(C3CC3)nc(SCC(=O)N3CCc4ccccc4C3)c2c1C	67.5*	16.9	5.6	0.8	-2.6
Cc1cc(=O)oc2cc(NC(=O)c3ccccc3Cl)ccc12	62.5*	20.9	63.0*	0.4	4.8
CN1CCN(C(=O)c2ccc(CNS(=O)(=O)c3cccc(Cl)c3)cc2)CC1	-1.9	-1.1	.	0.8	1.3
O=C(Nc1nc(-c2cc(F)ccc2F)cs1)c1cccc(N2C(=O)CCC2=O)c1	4.0	-0.1	2.3	-0.1	0.7
CCOC(=O)/C=C/C(=O)Nc1ccccc1-c1ccccc1NC(=O)/C=C/C(=O)OCC	-56.5	-56.2*	-0.3	1.6	2.1
O=C(Nc1ccccc1-c1nc2ccccc2s1)C1=COCCO1	31.2	7.3	93.1*	-0.4	1.5
CCCCS(=O)(=O)/C=C\C=C/S(=O)(=O)CCCC	-84.0	-83.0*	-1.3	-3.6	-14.8
CCOc1ccc(Br)cc1S(=O)(=O)NC1CCCC1	.	.	0.2	-1.2	0.9
COc1ccc(-c2noc(CNC(=O)CCN3C(=O)[C@H]4CC=CC[C@H]4C3=O)n2)cc1	6.3	-2.3	2.7	-1.3	1.2
Cc1ccc(C(=O)NCc2ccco2)cc1S(=O)(=O)N1CCCC1	-18.3	-7.4	3.0	0.4	1.7
COc1cc(/C=N/N=C2/C(=O)Nc3ccccc32)cc(OC)c1O	-79.0	-72.4*	33.5	-0.1	0.1
Cc1ccc(NC(=O)c2ccc(N3C(=O)C4CC=C(Cl)CC4C3=O)cc2)cc1 (stereo not given)	-3.4	1.0	-1.0	-0.8	-0.4
CC1Cc2ccccc2N1C(=O)CSc1ncc(-c2ccc(F)cc2)n1C (stereo not given)	66.9*	48.5	15.5	0.2	5.1
Cc1c(-c2ccccc2)[n+](=O)c2c(n1[O-])CCC2	-88.9	-86.9*	-1.0	0.7	3.4
c1ccc(-n2nnnc2Oc2ccc(-n3ccnc3)cc2)cc1	-21.6	-10.9	72.2*	0.1	-3.3
NNC(=O)COc1ccc2oc3c(c2c1)CCCC3	-3.2	0.8	68.5*	0.6	-0.9
CCc1c(C(=O)Nc2cc(C)ccc2OC)[nH]c(C)c1C(C)=O	13.5	-0.1	51.7*	0.4	1.0
CC(=O)/C(=C/c1ccc(N(C)C)cc1)C(=O)c1ccccc1	81.4*	42.4	4.6	0.4	1.0
O=C(N/N=C/c1ccccc1Cl)c1ccc(F)cc1	55.8*	32.5	0.4	1.9	5.4
Cc1ccc(/C=C(/C#N)c2nc(CCN3C(=O)c4ccccc4C3=O)cs2)cc1	-65.2	-53.2*	-1.3	-0.8	-2.7
COc1ccccc1NC(=O)c1csc2c1CCCC2	-0.8	8.7	68.6*	0.1	0.1
O=C1c2ccccc2C(=O)N1CCc1csc(-c2cccc(F)c2)n1	82.7*	29.0	-11.3	-0.5	3.6
CCCn1c(SCC(=O)N2c3ccccc3CC2C)n[nH]c1=O (stereo not given)	.	.	.	0.3	1.5
COc1cccc(/C=N/NC(=O)c2ccc(COc3ccc(Cl)cc3Cl)o2)c1	.	.	53.1*	0.2	-2.2
SMILES	HSF-1 act	HSF1 inh	AHR activator	DAX1 inh	FXN GAA850 act
Cc1ccc(C(C(=O)NC2CCCC2)N2CCc3ccccc32)cc1 (stereo not given)	57.6*	25.2	0.8	0.9	-1.5
Nc1c(C(=O)N2CCOCC2)sc2nc3c(cc12)CCC3	10.0	-3.5	33.4	-0.4	0.8
CCOc1ccccc1NC(=O)Cn1[nH]c(=O)c2ccccc2c1=O	-9.0	6.0	64.4*	-0.6	-2.6
Cc1ccc(N(Cc2ccccc2)C(=O)CN2C(=O)NC3(CCCC3)C2=O)cc1	-7.2	-1.0	2.9	-0.4	1.5
Cc1sc2nc(CSC(C)C(=O)N(C)CC(=O)Nc3ccccc3C(F)(F)F)[nH]c(=O)c2c1C (stereo not given)	-9.9	-4.6	3.4	-0.6	0.7
COc1cc(CNCc2cc(OC)ccc2OC)cc(OC)c1	-20.1	-3.3	9.0	-1.9	-2.1
CN1CCN(C(=O)NCC23CC4CC(CC(C4)C2)C3)CC1	-12.9	0.0	-0.9	1.2	0.8
O=C(CS(=O)(=O)c1ccc(Cl)cc1)N1CCN(c2ccccc2)CC1	.	.	.	-0.3	1.2
O=C(Nc1ccccc1)Nc1ccccc1Br	14.7	9.1	24.8	0.6	6.3
COc1ccccc1/C=N\NC(=O)c1ccc(COc2ccc(C)c(C)c2)o1	33.1	15.6	48.9*	0.6	2.6
Cn1c(=O)cc(NCc2ccccc2)[nH]c1=O	-3.9	-6.3	7.5	0.6	0.0
Clc1ccccc1-c1ncc(-c2ccccc2)o1	?	40.2	34.5	5.2*	3.3
CC(=O)c1cccc2c(O)c(C3=Nc4ccccc4C3=O)[nH]c12	61.8*	33.5	60.8*	0.4	1.0
CC(=O)Nc1cccc(-c2ccnc3c2CC(C)(C(=O)NCc2ccc(N(C)C)cc2)O3)c1 (stereo not given)	.	.	.	.	-3.9
COc1ccc(CNC(=O)C2CCCN(c3ncnc4c3nc3n4CCCCC3)C2)cc1 (stereo not given)	-1.2	-0.2	1.2	0.6	-0.8
Cc1ccc(-n2c(O)c(/C=N/NC(=O)C3COc4ccccc4O3)c3ccccc3c2=O)cc1 (stereo not given)	3.7	0.2	0.5	-0.9	2.0
CC1CCc2c(sc3ncnc(NCCCOC(C)C)c23)C1 (stereo not given)	14.4	9.5	61.1*	-2.0	2.4
COc1cccc(CN2CC(C(=O)NC3CCC3)CCC2=O)c1 (stereo not given)	-7.3	-6.7	2.0	0.7	0.5
Cc1cc(C(=O)NNC(=S)NCC(C)C)no1	-0.9	-3.2	-1.9	0.0	0.5
O=C(Nc1cc2c(cc1C(=O)O)OCCCO2)c1ccc(F)cc1F	8.3	-3.0	3.4	-0.1	3.4
CCc1cc2c(-c3ccccc3)cc(=O)oc2cc1OC(C)C(=O)NCC1CCC(C(=O)O)CC1 (stereo not given)	12.6	-0.6	-0.8	0.2	0.1
COc1cc(C(=S)N2CCOCC2)cc(OC)c1OC(=O)c1ccc(C)cc1	7.5	2.5	.	-1.5	3.6
COc1ccc([C@@H]2[C@@H]3C(=O)N(C(C)(C)C)C(=O)[C@@H]3[C@]3(Cc4ccc(Cl)cc4)C(=O)N(c4cccc(C)c4)C(=O)N23)cc1	18.0	0.8	0.9	0.8	6.7
CN(CC(=O)Nc1ccc(Cl)c(S(=O)(=O)N2CCOCC2)c1)C(=O)c1ccc(C#N)cc1	.	.	2.1	0.8	0.5
COc1ccc(CCNC(=O)c2ccc(N(C)S(=O)(=O)c3ccc(C)cc3)cc2)cc1	-69.2	-54.5*	4.1	-0.5	0.0
CCN(CC)C(=O)CSc1ncnc2sc(C)c(C)c12	51.6*	8.0	23.6	1.8	3.0
CC(C)n1cc(/C=N/NC(=O)COc2cccc3cccnc23)c2ccccc21	77.7*	22.1	45.5	-0.9	2.7
O=C(COC(=O)c1ccc([N+](=O)[O-])cc1)Nc1cccnc1Cl	-0.7	-1.3	-5.8	0.1	1.0
COc1ccc(CC(=O)OCC(=O)Nc2cc(Cl)ccc2C)cc1	.	.	3.0	0.1	-1.1
CCc1cccc2c(C(=S)N3CCCC3)c[nH]c12	10.2	2.7	16.0	-1.3	1.6

High-throughput results from PubChem BioAssay.
